From the supplement of paper PMC3334620
The full ranking holds about 33,000 sequences; the median of “E-score (-0.5 to 0.5)” is about -0.016, and the highest 2% start at about 0.32. The sample holds the highest values, similar sequences and a random draw of the others, so the mix is not that of the screen.

The sequences below were run against T1, Stp1 (UniProt B3LFK1) (assay: PBM E-score (8-mer binding enrichment) (E-score (-0.5 to 0.5)); higher = stronger / more preferred TF binding). Details: protein concentration: 200 nM; construct: GST-full length.
T1 sequence: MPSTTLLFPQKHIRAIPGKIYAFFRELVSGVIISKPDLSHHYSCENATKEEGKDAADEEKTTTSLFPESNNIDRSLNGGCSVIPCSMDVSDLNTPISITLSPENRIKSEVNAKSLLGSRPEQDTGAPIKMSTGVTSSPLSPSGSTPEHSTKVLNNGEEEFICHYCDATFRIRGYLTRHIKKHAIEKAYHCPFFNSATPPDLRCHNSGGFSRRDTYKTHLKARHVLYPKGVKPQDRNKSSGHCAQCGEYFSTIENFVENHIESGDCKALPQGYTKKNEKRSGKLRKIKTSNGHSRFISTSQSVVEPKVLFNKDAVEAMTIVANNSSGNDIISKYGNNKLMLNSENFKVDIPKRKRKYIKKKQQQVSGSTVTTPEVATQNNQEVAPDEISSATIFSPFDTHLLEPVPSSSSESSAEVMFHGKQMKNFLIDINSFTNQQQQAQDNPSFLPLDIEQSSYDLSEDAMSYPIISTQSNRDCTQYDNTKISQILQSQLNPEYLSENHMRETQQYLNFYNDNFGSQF
Protocol: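 Universal 'all 10-mer' protein binding microarrays (Agilent AMADID 015681) probed with GST-tagged S. cerevisiae TFs (full-length or DBD) made by in vitro transcription/translation (PURExpress), about 100-200 nM. Bound TF was detected with fluorescent anti-GST. Each ungapped 8-mer (which stands for itself and its reverse complement) is scored by the PBM enrichment score (E-score), a modified Wilcoxon-Mann-Whitney statistic from -0.5 to +0.5, computed with the Universal PBM Analysis Suite. Scale: above 0.35 generally sequence-specific binding.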

| Sequence | PBM E-score |
| --- | --- |
| ATGCAGGA | -0.258 |
| GTCACGGA | -0.0129 |
| AGCGCGGG | 0.098 |
| AGGTACCC | -0.414 |
| AGTCAAGA | -0.0455 |
| CGGCGGCC | 0.214 |
| CAGAGCTA | -0.171 |
| CGGGTGGA | -0.162 |
| CCACGCCG | 0.34 |
| CGAGGAGA | -0.162 |
| CGCGCTAA | 0.227 |
| GAAGGTAC | -0.11 |
| CCCGCGCA | -0.0346 |
| TCACCGCA | -0.0824 |
| GCAATGGC | -0.116 |
| CTCGGCGC | 0.382 |
| CGGCAGAC | 0.0714 |
| GTGCCAAA | 0.119 |
| CAACCATG | -0.0314 |
| ATTCGAAT | 0.0494 |
| CACATCGC | -0.115 |
| ACGGCTTC | 0.417 |
| AAAGGCGG | 0.111 |
| CCTTGATC | 0.1 |
| GGGTTCCA | -0.286 |

| Sequence | PBM E-score |
| --- | --- |
| AATATACG | 0.017 |
| CCGGCTCC | -0.129 |
| ACCCGCAT | 0.1 |
| AGGCAACG | 0.0557 |
| CCTGCACC | -0.271 |
| CCCCGTAA | -0.0389 |
| CCTGCCCA | -0.259 |
| CGCGTGCC | 0.325 |
| CCCTCTTC | -0.308 |
| CAGGCGTC | -0.00022 |
| TACTAGGA | -0.15 |
| TGTGCCAA | 0.117 |
| CCTTGCGC | 0.138 |
| AGAATCTC | -0.0977 |
| CCACGGCA | 0.46 |
| AGACAAAG | 0.00552 |
| ACTATCTG | -0.183 |
| CCAAGAGC | 0.0254 |
| ATTCCTAC | 0.0636 |
| AGGGTCAT | -0.233 |
| GTCACAAA | -0.0375 |
| AAGGCGGA | -0.099 |
| CGATAGGC | 0.135 |
| GTCCTGTA | -0.121 |
| CGCACCAA | 0.213 |

| Sequence | PBM E-score |
| --- | --- |
| AGCGGCTC | 0.388 |
| ACCCGTAC | 0.0646 |
| ATGCCACA | 0.243 |
| CCCGCACG | 0.222 |
| CGCACTCC | -0.172 |
| ACTCTCAG | 0.0178 |
| ACGCGCCG | 0.412 |
| CCAACTAG | -0.0642 |
| AGTTGATG | -0.0271 |
| AGGCGACT | 0.0881 |
| GAAAAGGC | 0.145 |
| AGCCGCCC | 0.11 |
| CAAGACGG | -0.0357 |
| GGCACCAC | 0.324 |
| GCCGAGGA | 0.0308 |
| AGCGGCAT | 0.406 |
| CGGTTATC | -0.0601 |
| ATGACGCC | 0.2 |
| CGGCTCAC | 0.213 |
| CGGCAATA | 0.352 |
| AAGTGACG | -0.00161 |
| AAGACGCC | 0.321 |
| AATGTGCG | 0.18 |
| CAATAAAG | 0.217 |
| ACAGGCAC | -0.047 |

| Sequence | PBM E-score |
| --- | --- |
| ATACGCCC | -0.157 |
| ACGGCGCT | 0.481 |
| CAAGTCGG | -0.0998 |
| GCCGTCGA | 0.278 |
| ATTCCGCA | 0.0903 |
| CACCTATG | -0.108 |
| AGGCACCA | 0.366 |
| ATCGGCAT | 0.238 |
| CCGCGGAG | 0.0416 |
| TATCAATA | 0.0831 |
| ACCGCCGT | 0.449 |
| AGCCTTCA | 0.108 |
| GCGGCAGA | 0.261 |
| AAGCTGGG | -0.164 |
| GGAATTGA | 0.0238 |
| CGGCGACA | 0.369 |
| AAGCCGTA | 0.398 |
| AGGCACAG | 0.133 |
| GCTACTGA | -0.0112 |
| AACGGCGA | 0.452 |
| CACGGTAC | 0.0963 |
| TGCACCAA | -0.0793 |
| AAAGGAGG | -0.258 |
| AAGCACGG | 0.295 |
| CACAGAAA | -0.00471 |

| Sequence | PBM E-score |
| --- | --- |
| TGAGATCA | 0.0358 |
| TCGGCCCA | -0.116 |
| ACCGAGGC | -0.121 |
| CCAAGGCG | 0.341 |
| AAGAGCGA | -0.231 |
| GGGGCAGA | -0.0961 |
| CGAGTCGA | -0.00477 |
| CGCACCAC | 0.063 |
| CTGCATTC | -0.111 |
| GTCTACAA | -0.0248 |
| ATCGGCGC | 0.342 |
| TATGCATA | 0.00403 |
| TAGATCAA | -0.00316 |
| CCGTGCCG | 0.47 |
| AGGTGGCC | -0.294 |
| AGGGCTAG | -0.207 |
| ATTTGCCG | 0.335 |
| CGAGCCTA | -0.0212 |
| CGACGCCG | 0.457 |
| CATATCTC | -0.0779 |
| AGACATTG | -0.194 |
| GCGCCCTA | 0.342 |
| GTCGACAA | -0.192 |
| CAGCGGCC | -0.111 |
| AACGCCTT | 0.328 |

| Sequence | PBM E-score |
| --- | --- |
| GAGAAGCC | -0.0953 |
| ACCGTCTA | -0.0765 |
| ACAAGGCG | 0.38 |
| ACCCGTGC | 0.237 |
| ATGGGTCA | -0.255 |
| AGACGCGC | 0.0493 |
| CCGCGGTC | -0.0134 |
| AAGGAGCT | -0.235 |
| CCGTATGA | 0.337 |
| CACACTCA | 0.0928 |
| AGGTGCCC | -0.0256 |
| TCGGCAAA | 0.0291 |
| CCACGCGG | 0.18 |
| CCTTGCAC | 0.127 |
| CAAGCCCG | -0.0901 |
| CGTGCAAC | 0.138 |
| TAAAGTGA | 0.135 |
| CCCGTGCC | 0.33 |
| GCAGCGCA | -0.103 |
| GCGCGAGA | 0.107 |
| ACGGCATA | 0.45 |
| AGTGCGGC | 0.379 |
| CCAAGCCC | -0.241 |
| ACGGATAC | 0.249 |
| AATCCTTC | -0.128 |

| Sequence | PBM E-score |
| --- | --- |
| GAGGGGGC | -0.277 |
| CTGAAAGC | 0.0435 |
| AGTGAATG | 0.0894 |
| CGCGCCAC | 0.286 |
| ATAGCAGC | -0.187 |
| CGGCAACG | 0.368 |
| ACCGAAAT | 0.0238 |
| AACGCACG | 0.36 |
| AGGCCGCC | -0.0139 |
| CTCGACGA | -0.13 |
| CGCGCGCA | 0.272 |
| CGGCTCCC | 0.187 |
| AATCTTCG | 0.196 |
| CTTGATCC | 0.0811 |
| ACAGTGCC | 0.321 |
| AGGGCGTC | 0.131 |
| AGTGCCAA | -0.0972 |
| CGCGCCAA | 0.132 |
| CTGGTGCC | 0.252 |
| CGGCGCAC | 0.409 |
| CATGCCGC | 0.427 |
| CGTGGCAG | 0.239 |
